PrPC surface inh: inhibitors of human cell surface prion protein PrPC, primary screen, cell-based, TR-FRET. Major prion protein (Homo sapiens), P04156. TR-FRET read-out. inhibition, % at 13.8 µM. 370,000 tested, 0.43% active; in the data active = inhibition above about 24%; note: 0% = median of the test wells and 100% = reference compound wells
Mtb FBA inh: Mtb FBA enzyme inhibitors, primary screen, biochemical, fluorescence, strain H37Rv. Fructose-bisphosphate aldolase (Mycobacterium tuberculosis (strain ATCC 25618 / H37Rv)), …. purified M. tuberculosis FBA, fluorescence read-out. inhibition, % at 1 µM. 360,000 tested, 2.3% active. AID 588726, 2011; in the data active = inhibition above about 27%;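 note: 0% = vehicle and 100% = reference inhibitor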
Target sequence (P9WQA3 whole entry, looked up): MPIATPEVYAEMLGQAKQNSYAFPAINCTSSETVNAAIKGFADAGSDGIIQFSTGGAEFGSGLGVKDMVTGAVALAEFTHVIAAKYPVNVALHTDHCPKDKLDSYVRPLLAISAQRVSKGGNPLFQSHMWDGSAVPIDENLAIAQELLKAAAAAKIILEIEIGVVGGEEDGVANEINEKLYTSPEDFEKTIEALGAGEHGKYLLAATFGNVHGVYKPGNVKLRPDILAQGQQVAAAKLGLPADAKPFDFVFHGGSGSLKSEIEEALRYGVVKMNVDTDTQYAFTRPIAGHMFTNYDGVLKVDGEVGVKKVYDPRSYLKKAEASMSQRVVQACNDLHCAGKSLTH
Vc quorum ag: inducers of Vibrio cholerae quorum light production without autoinducers, primary screen, BH1578 luxS cqsA deficient, single point; V. cholerae BH1578 lux reporter, luminescence, 6 h; activation, % at 18.7 µM; 350,000 tested, 0.16% active; in the data active = activation mostly above about 9.7%, no sharp cut-off
SARS 3CLpro inh: SARS-CoV 3CLpro protease inhibitors, primary screen, biochemical, quenched FRET; 290,000 tested, 0.14% active; Replicase polyprotein 1ab (Severe acute respiratory syndrome coronavirus), P0C6X7; AID 1706, 2009; recombinant SARS-CoV 3CLpro, quenched FRET peptide cleavage; inhibition, % at 6 µM; in the data active = inhibition above about 12%
GDH-TPI counter: GDH-TPI coupling enzyme inhibitors, primary screen, artefact control for M. tuberculosis FBA inhibitor project, biochemical, absorbance, full deck | AID 588335, 2011 | GDH-TPI coupled enzyme counterscreen, NADH absorbance | 360,000 tested, 1.2% active | inhibition, % at 4.8 µM; in the data active = inhibition above about 30%;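 note: 0% = DMSO wells and 100% = wells lacking the enzyme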
* marks the source's active call; other numbers are inactive results; i = inactive; . = not tested or not shown; + = active, no number. This is a sample that favours compounds with a hit; in the whole collection about 3.9% have one here.

SMILES	PrPC surface inh	Mtb FBA inh	Vc quorum ag	SARS 3CLpro inh	GDH-TPI counter
CCc1cc(C(=O)OC)c(NC(=O)CSc2nccn2C)s1	3	0	0	0	11
C=CCOc1c2ccc(C(=O)NC3CCCc4ccccc43)cc2nn1C (stereo not drawn)	0	15	-1	0	5
O=C(N/N=C/c1ccco1)c1cc(C2CC2)[nH]n1	-4	1	-1	-5	-5
CCOC(=O)C(NC(=O)c1ccccc1)=C(C)C	0	0	i	-7	-1
Cc1ccc([C@@H]2C[C@H]3[C@@H](CN2S(=O)(=O)c2ccc(Cl)cc2)C(=O)C[C@@H](c2ccc(C)cc2)N3S(=O)(=O)c2ccc(Cl)cc2)cc1	-4	0	-2	.	1
Clc1ccc(Nc2nnc(-c3ccc4c(c3)OCO4)o2)cc1	0	.	.	.	.
CCN(CC)c1ccc(/C=N/n2c(C)cc(C)cc2=O)cc1	10	-2	-6	-1	33*
COc1ccc(/C=C2\SC(=O)N(CCn3cnnn3)C2=O)cc1	0	-2	1	3	38*
O=Cc1cc2ccccc2nc1SCCCF	2	-1	0	-2	-3
CCc1ccc(NC(=O)CCn2ccnc2C)cc1	-2	-1	0	-2	-4
O=[N+]([O-])c1ccc(-c2nc3ccc([N+](=O)[O-])cc3[nH]2)cc1	-8	1	1	2	31*
COc1ccc(NC(=O)Cn2c(CCC(=O)O)ccc2-c2ccccc2)cc1	2	7	0	0	2
NS(=O)(=O)c1ccc(N/N=C/c2ccc[nH]2)c([N+](=O)[O-])c1	-53	-8	-1	5	73*
Cc1ccc2[nH]c(=O)c(CN(Cc3cccnc3)Cc3nnnn3CC3CCCO3)cc2c1 (stereo not drawn)	2	2	-1	-2	19
CC(C)N1C(=O)c2ccccc2NC(=O)C1C(=O)NCc1cccc(C(F)(F)F)c1 (stereo not drawn)	-9	.	.	.	.
Cc1ccc(/C=C/C(=O)NC2CCCCCCC2)o1	1	-4	0	0	12
NCCCC(C(=O)O)N(C(=O)OCc1ccccc1)C(=O)OCc1ccccc1 (stereo not drawn)	-7	.	.	.	.
CCOC(=O)N1CCN(CC(=O)c2ccc(O)c(C)c2O)CC1	5	-3	0	-3	1
COc1ccc(OC)c(-n2c(O)c(C=Nc3c(C)n(C)n(-c4ccccc4)c3=O)c(=O)[nH]c2=S)c1	-1	-1	-1	3	32*
CCN1C(=O)[C@H]2[C@@H](c3ccc(-c4cc(C(C)=O)cs4)cc3)N3CCC[C@@]3(C(=O)OC)[C@H]2C1=O	-8	8	i	.	40*
C=CCn1c(=N)c(C(=O)NCCCOC)cc2c(=O)n3cccc(C)c3nc21	-42	+	7	0	15
O=C(CN1C(=O)S/C(=C\c2cccs2)C1=O)Nc1ccc(O)cc1C(=O)O	-4	11	i	3	44*
O=C(CCc1ccccc1)NNC(=S)NC(=O)c1ccc(Cl)cc1	.	.	.	2	.
COc1cc(/C(O)=C(\C#N)c2nc3ccccc3[nH]2)cc(OC)c1OC	-1	12	-1	3	38*
CC(=O)c1ccc(N2CCN(C(=S)Nc3cccc(F)c3)CC2)cc1	4	3	0	-4	35*
SMILES	PrPC surface inh	Mtb FBA inh	Vc quorum ag	SARS 3CLpro inh	GDH-TPI counter
Cc1c(C#N)c(=O)oc2ccc3ccccc3c12	-4	115*	.	-4	6
Cc1ccc(C2=NCCn3c2c2ccc(C(F)(F)F)cc2[n+]3[O-])cc1	-12	2	0	.	8
COc1ccc(C(=O)Nc2ccc(Cl)cc2C(=O)N2CCCC(C)C2)cc1OC (stereo not drawn)	6	1	-1	3	-10
CC(C)(C)NC(=O)CN(C(=O)C1(C)CC(=O)N=C2C=CC=CN21)C1CCCC1 (stereo not drawn)	-3	120*	0	2	19
Cc1oc(-c2ccc(F)cc2)nc1CN1CCCC(C(=O)N2CCOCC2)C1 (stereo not drawn)	-7	-3	0	1	1
COc1cc(/C=N/N=C/c2cc(OC)c(O)c(OC)c2)cc(OC)c1O	8	-4	0	-6	35*
N=c1c(C(=O)NCCc2ccccc2)cc2c(=O)n3ccccc3nc2n1CC1CCCO1 (stereo not drawn)	-32	+	0	-1	10
O=C(CNC(=O)c1ccco1)NNC(=O)c1cccc(Cl)c1	-1	5	i	.	-8
CC1(C)Cc2c(c(N3CCCC3)nc3sc4c(N5CCN(CCO)CC5)ncnc4c23)CO1	8	10	i	-9	33*
COc1ccc(NC(=O)/C(=C\c2ccc(OC)c(OC)c2)NC(=O)c2ccco2)cc1	-10	0	-1	4	37*
CCOC(=O)N1CCc2c(sc(N)c2C#N)C1	-4	.	.	-5	.
COc1ccc(C(=O)NCCN2C(=O)S/C(=C\c3cccnc3)C2=O)c(OC)c1OC	-2	-1	0	3	33*
CC(=O)Nc1cc(-c2ccc(F)cc2)cn2c(-c3ccc(F)cc3)cnc12	2	6	0	.	4
Cc1c(O)ccc2c(CC(=O)N[C@@H](Cc3ccccc3)C(=O)O)cc(=O)oc12	-2	165*	1	0	15
Cc1nc2ccccn2c1C(=O)N/N=C/c1cc(C)n(-c2ccc(Cl)cc2)c1C	4	5	1	0	36*
Cc1ccc(C2CC(c3ccccc3)=NN2c2ccc(S(N)(=O)=O)cc2)cc1 (stereo not drawn)	4	+	1	.	-2
CN(C)CCCNc1oc(/C=C/c2ccccc2)nc1C#N	11	4	0	-6	15
Cc1ccc(/C=C/C(=O)Nc2nccs2)o1	-12	1	0	-42	52*
COC(=O)/C(=C\c1c[nH]c2ccccc12)NC(C)=O	-2	1	.	-4	39*
COc1ccc(Oc2c(C)oc3c(CN(C)C)c(O)ccc3c2=O)cc1	-2	43*	i	2	26
COC(=O)c1c(-c2ccc(OC)cc2)oc2ccccc12	-1	134*	-3	1	18
COc1cc(/C=C/C(=O)c2c(O)cc(C)oc2=O)cc(OC)c1O	-8	-6	-7	-1	34*
O=C(O)CCN1C(=O)c2ccc(NC(=O)CSc3ccccc3)cc2C1=O	3	1	0	-7	3
COC(=O)C1=CN(CCCN2CCCC2=O)C=C(C(=O)OC)C1c1ccccc1C(F)(F)F	-11	123*	0	-1	22
COC(=O)c1ccc(COc2cc(C)cc3oc(=O)c4c(c23)CCCC4)o1	-7	4	i	-1	8
COc1ccc2oc(=N)c(C(=O)Nc3ccccc3Cl)cc2c1	9	1	0	-6	11
Cc1ccc(N(CC(N)=O)C2SC(=O)N(C)C2=O)cc1 (stereo not drawn)	0	1	i	-3	2

Screening results (PubChem)
